High-throughput results from PubChem BioAssay.
Many of the other results were omitted from the sample, so hits are more common in it than they were.
Dicer processing: inhibitors of Dicer pre-microRNA processing, primary screen, biochemical, cat-ELCCA, chemiluminescence | Endoribonuclease Dicer (Homo sapiens), Q9UPY3 | cat-ELCCA pre-miR-21 Dicer processing; active compounds read high | z-score at 25 µM | 47,000 tested, 6% active | AID 1347074, 2019; in the data active means z-score above about 3, passing the limit was not always enough;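 further: plate controls were vehicle for no effect and no enzyme for full effect; higher signal means more uncleaved substrate so more Dicer inhibition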
Target sequence (Q9UPY3 whole entry, looked up): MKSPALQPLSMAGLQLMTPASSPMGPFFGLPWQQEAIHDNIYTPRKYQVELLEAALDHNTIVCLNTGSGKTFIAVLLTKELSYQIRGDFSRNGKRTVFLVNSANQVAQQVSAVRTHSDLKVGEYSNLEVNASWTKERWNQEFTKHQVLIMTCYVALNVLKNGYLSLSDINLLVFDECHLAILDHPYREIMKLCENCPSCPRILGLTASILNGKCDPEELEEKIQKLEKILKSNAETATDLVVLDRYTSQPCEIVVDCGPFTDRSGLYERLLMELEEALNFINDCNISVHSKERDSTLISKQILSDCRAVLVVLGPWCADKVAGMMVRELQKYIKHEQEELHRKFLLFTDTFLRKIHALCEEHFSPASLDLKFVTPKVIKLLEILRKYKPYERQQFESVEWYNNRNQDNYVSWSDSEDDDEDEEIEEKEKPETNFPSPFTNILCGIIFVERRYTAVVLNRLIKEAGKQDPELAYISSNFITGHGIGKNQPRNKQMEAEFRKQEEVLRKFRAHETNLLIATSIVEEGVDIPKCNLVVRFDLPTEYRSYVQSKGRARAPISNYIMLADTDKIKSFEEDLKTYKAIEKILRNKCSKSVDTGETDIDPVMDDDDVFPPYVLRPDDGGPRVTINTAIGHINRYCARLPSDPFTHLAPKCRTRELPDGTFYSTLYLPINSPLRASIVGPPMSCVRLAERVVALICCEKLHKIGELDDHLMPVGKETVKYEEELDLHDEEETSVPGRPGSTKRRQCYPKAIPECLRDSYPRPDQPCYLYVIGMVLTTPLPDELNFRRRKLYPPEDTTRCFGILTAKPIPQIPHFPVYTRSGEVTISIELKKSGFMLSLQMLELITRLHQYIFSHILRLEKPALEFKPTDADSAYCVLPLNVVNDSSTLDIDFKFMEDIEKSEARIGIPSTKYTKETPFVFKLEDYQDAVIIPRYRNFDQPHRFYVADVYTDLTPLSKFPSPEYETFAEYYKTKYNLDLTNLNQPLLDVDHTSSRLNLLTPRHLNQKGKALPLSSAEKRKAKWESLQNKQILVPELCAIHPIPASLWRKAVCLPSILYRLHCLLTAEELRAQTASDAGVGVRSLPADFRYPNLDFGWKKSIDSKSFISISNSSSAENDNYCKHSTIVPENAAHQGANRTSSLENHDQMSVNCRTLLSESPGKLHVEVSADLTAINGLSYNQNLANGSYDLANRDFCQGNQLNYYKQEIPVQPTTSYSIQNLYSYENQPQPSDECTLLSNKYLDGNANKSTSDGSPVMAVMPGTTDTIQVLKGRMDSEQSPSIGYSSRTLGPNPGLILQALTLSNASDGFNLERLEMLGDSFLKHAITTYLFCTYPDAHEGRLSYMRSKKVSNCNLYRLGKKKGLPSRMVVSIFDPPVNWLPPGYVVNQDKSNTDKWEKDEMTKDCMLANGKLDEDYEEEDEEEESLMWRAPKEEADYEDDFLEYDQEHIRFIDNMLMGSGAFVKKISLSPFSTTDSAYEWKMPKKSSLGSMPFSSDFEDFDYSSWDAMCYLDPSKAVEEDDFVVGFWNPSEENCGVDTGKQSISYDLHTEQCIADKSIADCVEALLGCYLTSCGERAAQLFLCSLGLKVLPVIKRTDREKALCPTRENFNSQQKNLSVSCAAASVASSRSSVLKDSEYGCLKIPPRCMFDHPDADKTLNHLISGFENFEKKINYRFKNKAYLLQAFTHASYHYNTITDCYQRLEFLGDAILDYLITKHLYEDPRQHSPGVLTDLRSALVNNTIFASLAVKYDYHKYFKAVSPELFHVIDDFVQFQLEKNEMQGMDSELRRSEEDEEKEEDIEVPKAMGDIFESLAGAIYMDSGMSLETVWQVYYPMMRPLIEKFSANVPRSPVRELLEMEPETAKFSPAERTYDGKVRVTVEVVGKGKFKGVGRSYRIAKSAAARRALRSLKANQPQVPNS
* = called active by the depositor.

SMILES	Dicer processing
COC(=O)CC1(C(=O)OC)Oc2ccccc2C(=O)N1c1cc(Cl)cc(Cl)c1 (stereo not given)	-0.2
CN(C)C(=O)c1ccc(-c2cc(C(F)(F)F)nn2C)s1	-0.27
Nc1ncnc(Nc2cc(C(F)(F)F)ccc2Cl)n1	1.59
CCOC(=O)c1c(CS(=O)(=O)c2ccccc2)n(C)c2cc(Br)c(O)cc12	1.36
CC(C)(C)CC(C)(C)NC(=O)C(Sc1ccccc1N)c1ccccc1 (stereo not given)	-0.37
CNC(=O)NNc1nccc(-c2cccnc2)n1	-0.69
Cc1c(O)ccc2c1OC(C)(C)CC2=O	0.83
O=C(Cn1cc(C(F)(F)F)ccc1=O)c1ccc(Cl)cc1Cl	0.67
COc1ccc(Cl)cc1NS(=O)(=O)c1ccc(F)cc1	1.62
Cn1c(=O)[nH]c(=O)c2c1nc(NCCCn1ccnc1)n2CCCc1ccccc1	-0.33
CCOC(=O)C1CCN(c2ccccc2CN2CCN(Cc3ccccc3)CC2)CC1	-0.81
CCOC(=O)NNC(=S)Nc1cccc(C)c1	3.78*
O=C(Nc1nc2c(-c3ccccc3)c(C(F)(F)F)sc2s1)c1ccc(Cl)cc1	0.43
O=C(Nc1cc(C(F)(F)F)ccc1Cl)C(Cl)Cl	5.02*
O=C(Nc1ncccn1)c1ccc(Cl)cc1	-0.85
Cc1cc(C)c(C#N)c(N2CCN(c3ccccc3)CC2)n1	3.24*
COc1cccc(C2Nc3c(C)cc(C)cc3-c3cc(C)nn32)c1O (stereo not given)	0.17
O=S(=O)(c1ccc(-c2cc(C(F)(F)F)on2)s1)N1CCC(O)(c2ccc(Cl)cc2)CC1	-1.87
O=C(O)CSc1nc2ccccc2n1Cc1ccccc1	-1.55
Cc1ccc2nc(-c3ccc(C)c(NC(=O)c4ccc([N+](=O)[O-])o4)c3)oc2c1	4.11*
Fc1cc2[nH]c(=S)[nH]c2cc1Cl	4.18*
CCCSc1nnc2c3ccccc3n(CC)c2n1	1.1
COc1ccc(OC)c(C2C(C(=O)OC3CCCCC3)=C(C)NC3=C2C(=O)CCC3)c1 (stereo not given)	-1
Cc1nc(C)c(-c2ccn(S(=O)(=O)c3ccc(Cl)cc3)n2)o1	0.48
Cc1onc(-c2c(Cl)cccc2Cl)c1C(=O)Nc1nc(-c2ccccc2)cs1	2.14
SMILES	Dicer processing
COc1ccc(OC)c(Sc2ccc(Cl)cc2[N+](=O)[O-])c1	0.07
Cc1c(S(=O)(=O)c2ccc(Cl)cc2)csc1C(=O)NN	-1.9
COc1ccccc1C1Nc2ccccc2NC2=C1C(=O)CC(c1cccs1)C2 (stereo not given)	0.08
Brc1ccc(CN2CCN(Cc3c[nH]c4ccccc34)CC2)cc1	2.71
CCOc1ccc2nc(NC3=NCN(Cc4ccccc4)CN3)nc(C)c2c1	0.73
Cc1nnc2sc(-c3cc(N)ccc3Cl)nn12	-2.1
Cc1nnc(NC(=O)CCCC(=O)O)s1	3.73*
Cc1cc(NC(=O)CCCC(=O)O)no1	0.56
CC(=O)Nc1ccc(S(=O)(=O)Nc2nc(C)cc(C)n2)cc1	-1.65
Cc1nc2sccn2c1-c1csc(Nc2ccc(Br)cc2)n1	4.21*
CC(C)c1ccc(S(=O)(=O)N(C(=O)c2ccncc2)c2ccc3oc(=O)sc3c2)cc1	0.05
Cc1cc(C)c(C#N)c(SCc2ccc(Cl)cc2)n1	-4.81
Cc1nc(-c2cccc(CSc3nnc(C(F)(F)F)n3C)c2)no1	-0.78
CN(C)c1ccncc1C(O)C(F)(F)F (stereo not given)	0.81
Cc1onc2c(=O)[nH]nc(-c3ccccc3)c12	-0.63
FC(F)(F)c1cc(-c2cccc(Br)c2)nc2ncnn12	3.87*
Cc1cc(C)cc(NC(=O)C2Sc3nnc(C)n3NC2c2ccc(Cl)cc2)c1 (stereo not given)	-0.77
CN(C)CCCOC(=O)c1cc2ccccc2o1	0.59
CC(C)(COC(=O)c1cc2ccccc2oc1=O)Nc1ccc(C(F)(F)F)cc1[N+](=O)[O-]	-1.52
COc1ccc(OC2C(=O)N(CCc3ccc(Cl)cc3)C2c2ccc3c(c2)OCO3)cc1 (stereo not given)	4.9*
N#Cc1c(-c2ccc(Cl)cc2)nc(N/N=C/c2cccs2)[nH]c1=O	3.52*
COC(=O)c1cnc(Sc2cc(C(F)(F)F)cc(C(F)(F)F)c2)nc1C(F)(F)F	-1.4
Cc1ccc(/C(O)=C/C(=O)C(=O)NNC(=O)c2cc(C)nc3ccccc23)cc1	3.25*
CCCCc1[nH]nc2c1C1(CCN(CC)CC1)C(C#N)=C(N)O2	-6.92
COc1cc(C)nc(SCC(N)=O)n1	-0.74
SMILES	Dicer processing
Cc1ccc(N2C(=O)C3C4C=CC(CC4)C3C2=O)cc1 (stereo not given)	-0.11
O=C(CN1CCN(c2nc3cc(Cl)ccc3s2)CC1)Nc1ccccc1	-2.24
O=C1CCCc2c1cc(C(=O)O)c(=O)n2-c1ccccc1	3.73*
COc1ccc(C(c2ccc(N(C)C)cc2)c2ccc(N(C)C)cc2)c(C)c1C	3.2*
O=C(Nc1ccc(-c2ccccn2)s1)N1CCOCC1	-0.4
O=S(=O)(CCc1ccncc1)c1ccc(Cl)cc1	4.35*
CSc1nc(-c2ccccc2)nc(Nc2ccc(C(F)(F)F)cc2)c1C#N	-0.46
O=C(CSc1nnc(-c2ccco2)c(-c2ccco2)n1)Nc1cnc2ccccc2c1	-0.92
CCN1C(=O)C2(/C(=C(/O)c3ccc(C)c(F)c3)C(=O)C(=O)N2CC2CCCO2)c2ccccc21 (stereo not given)	-1.99
Clc1nc(NCCN2CCOCC2)nc(N2CCC(Cc3ccccc3)CC2)n1	0.1
COc1ccc(S(=O)(=O)Nc2nnc(C(C)C)s2)cc1	0.14
Nc1nc2c(c(=O)[nH]1)C(c1ccc(Br)cc1)CC(=O)N2 (stereo not given)	-0.69
Cc1ccc2ncnc(Oc3ncccc3N)c2c1	1.17
COc1cccc(C2N=C(N)Nc3nc4ccccc4n32)c1OC (stereo not given)	-0.37
O=C1CSC(c2cccnc2)N1c1c(F)cccc1Cl (stereo not given)	-0.05
COc1ccc(C(=O)CC(=O)c2ccc(C(C)(C)C)cc2)cc1	-0.14
Cc1cccc(NC(=O)c2ccc(Cl)cc2)n1	3.08*
COC(=O)CSc1cc(C)nc(N)n1	-0.59
C1CN(c2nsnc2OCCOc2nsnc2N2CCOCC2)CCO1	-0.25
CCOC(=O)CCn1cnc2c1c(=O)n(C)c(=O)n2C	5.19
CC(C)c1c(O)nc(SCC(=O)N2CCc3ccccc32)n(-c2ccccc2)c1=O	-1.11
Cc1c(C)c(C)c(CSC2=NCCN2Cc2ccccc2)c(C)c1C	1.77
CCOC(=O)c1cc(C)ccc1NC(=S)Nc1cccc(Cl)c1	-5.33
c1ccc(-c2cc(N3CCOCC3)c3ccccc3n2)cc1	1.14
CCOC(=O)c1sc(SC(C)C)c(C#N)c1-c1ccc(Cl)cc1	4.95*
SMILES	Dicer processing
Cc1cc(NS(=O)(=O)c2ccc(Cl)cc2)no1	0.21
Cc1ccc2c(c1)-c1cc(C)nn1C(c1cc(C)ccc1O)N2 (stereo not given)	1.01
CC(C)CCC(O)(CCN1CCCCC1)c1ccccc1 (stereo not given)	2.07
CSC1=N/C(=C\c2ccc([N+](=O)[O-])s2)C(=O)N1CCOc1ccc(Cl)cc1	-0.23
O=C(CCCN1CCN(c2ccccn2)CC1)c1ccc(F)cc1	1.25
CCOC(=O)c1cnc(NNS(=O)(=O)c2ccc(C#N)cc2)nc1C(F)(F)F	0.61
S=c1[nH]nc(Cn2nnc3ccccc32)o1	-1.38
Cc1cc2c(cc1C)NC(=O)c1ccccc1C(c1ccccc1)=N2	3.09*
Cc1cc(Br)c(NC(=S)NN)c(Br)c1	2.65
Oc1ccccc1CNc1nc2c(s1)CCc1ccccc1-2	4.27*
COc1ccc(O)c(C2=NN3C(C2)c2cccc(OC)c2OC3c2ccccc2F)c1 (stereo not given)	0.02
Nc1ccc(-c2nc3cc4sc(-c5ccc(N)cc5)nc4cc3s2)cc1	-2.07
